The list is not random: actives were taken first. Their share in the collection is about 0.85%.
BLM inh = Bloom syndrome helicase (human) inhibition; P54132; recombinant BLM DNA unwinding, fluorescence dequenching; Potency, µM (series often up to 56.1 µM), inactives show top-dose activity change, negative = inhibition, usual class: inhibitors; 0.2% of 350,000 active; AID 2528;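 further: plate controls were vehicle for no effect and no enzyme for full effect; nearly all actives have a fitted effect of over 35% in size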
Tb PGK inh = T. brucei PGK inhibition; AID 602233; Potency, µM (highest dose often 57.5 µM), for inactives: at the highest dose activity change, negative = inhibition, hits mostly inhibitors; PGK/GAPDH coupled, Kinase-Glo luminescence, 60 min; 0.043% of 380,000 active; P07378; further: nearly all actives have a fitted effect of over 60% in size
Target sequence (P07378 whole entry, looked up): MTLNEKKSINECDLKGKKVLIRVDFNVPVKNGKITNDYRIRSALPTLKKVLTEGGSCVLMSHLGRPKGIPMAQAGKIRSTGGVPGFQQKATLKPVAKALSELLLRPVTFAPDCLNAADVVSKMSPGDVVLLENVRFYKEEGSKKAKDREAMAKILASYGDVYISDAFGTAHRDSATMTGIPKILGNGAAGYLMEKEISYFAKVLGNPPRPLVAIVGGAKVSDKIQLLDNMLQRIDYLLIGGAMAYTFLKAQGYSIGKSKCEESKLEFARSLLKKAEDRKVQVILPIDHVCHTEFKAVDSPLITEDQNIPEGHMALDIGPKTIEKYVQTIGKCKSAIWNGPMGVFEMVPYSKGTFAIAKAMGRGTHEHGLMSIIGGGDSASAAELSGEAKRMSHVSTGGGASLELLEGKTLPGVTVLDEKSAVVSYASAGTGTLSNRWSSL
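Recombinant glycosomal PGK reaction used 1,3-bisphosphoglycerate generated in-well by GAPDH (100nM final) in 100mM TEA pH 7.6, 5mM MgCl2, 0.01% Tween-20. After 60 minutes at room temperature, ATP was read by Kinase-Glo Plus luminescence end-point.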
TDP1 inh = TDP1 (human) enzyme inhibition; Q9NUW8; recombinant TDP1, AlphaScreen DNA substrate cleavage; Potency, µM (doses to about 130 µM), without a hit: at the top dose activity change, negative = inhibition, actives largely listed as inhibitors; 0.28% of 350,000 active; AID 485290; further: nearly all actives have a fitted effect of over 40% in size
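Tdp1 1 nM final; 15 min RT w/ cpd; substrate 15 nM, 5 min; beads 10 ug/ml, 10 min; AlphaScreen read. Neg ctrl: no enzyme.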
APE1 inh = blocks human APE1 abasic DNA cleavage | P27695 | Potency, µM (series often up to 65.8 µM), for inactives: top-dose activity change, negative = inhibition, usual class: inhibitors | 0.35% of 350,000 active | recombinant APE1, TAMRA/BHQ-2 abasic DNA cleavage fluorescence;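 further: plate controls were vehicle for no effect and reference inhibitor for full effect; nearly all actives have a fitted effect of over 55% in size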
Target sequence (P27695 whole entry, looked up): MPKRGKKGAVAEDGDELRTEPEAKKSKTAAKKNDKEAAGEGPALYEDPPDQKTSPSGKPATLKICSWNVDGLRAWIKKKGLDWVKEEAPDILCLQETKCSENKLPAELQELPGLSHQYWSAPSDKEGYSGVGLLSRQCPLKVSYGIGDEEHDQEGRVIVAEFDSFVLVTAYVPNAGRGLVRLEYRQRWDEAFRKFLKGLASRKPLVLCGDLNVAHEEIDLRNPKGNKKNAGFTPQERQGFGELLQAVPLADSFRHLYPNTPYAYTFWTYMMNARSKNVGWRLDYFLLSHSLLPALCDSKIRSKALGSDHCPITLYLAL
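Substrate: short duplex with […] THF abasic site, 5'-TAMRA and 3'-BHQ-2, 50 nM final. APE1 at 0.75 nM, preincubated 15 min RT with compound. Fluorescence increase from first to third read measured activity.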
GLS inh = inhibitors of human glutaminase (GLS); O94925; GLS enzymatic activity, qHTS titration; Potency, µM (top dose mostly 45.5 µM), inactives show at the highest dose activity change, negative = inhibition, most hits filed as inhibitors; 0.21% of 410,000 active; AID 624170
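Enzyme dispensed in phosphate buffer (45 mM, pH 8.2, 0.02% Tween-20), compounds pinned in, then 1 mM L-glutamine solution and the glutamate oxidase–HRP–Amplex Red mix added; fluorescence read immediately and again after 30 min at room temperature.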
RECQ1 inh-1 = inhibitors of human RECQ1 DNA helicase; P46063; RECQ1 DNA unwinding, red fluorescence kinetic read; Potency, µM (doses to about 57.3 µM), for the others: at the top dose activity, negative = inhibition, actives largely listed as inhibitors; 0.54% of 240,000 active; AID 2549;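 further: plate controls were vehicle for no effect and no enzyme for full effect; nearly all actives have a fitted effect of over 30% in size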
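RECQ1T1 50 nM; forked duplex (20 bp + 30-nt ss tails) 200 nM, ATP 2 mM final; pH 8.0, 2 mM MgCl2, 2.5 ug/ml poly(dI-dC); 15 min compound preincubation; discontinuous kinetic read over 2 h at RT.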
RECQ1 inh conf = confirmation of human RECQ1 helicase inhibitors; shares compounds with RECQ1 inh-1; RECQ1 helicase DNA unwinding, fluorescence; Potency, µM (doses to about 229 µM), for the others: top-dose activity change, negative = inhibition, actives largely listed as inhibitors; 28% of 610 active; AID 2708; further: nearly all actives have a fitted effect of over 45% in size
RECQ1 ADP FP = counter-screen for RECQ1 inhibitors: ADP displacement; shares compounds with RECQ1 inh-1; ADP fluorescence polarization displacement counterscreen; Potency, µM (doses to about 228 µM), inactives show top-dose activity change, negative = inhibition, actives largely listed as inhibitors; 27% of 530 active; further: nearly all actives have a fitted effect of over 45% in size
RECQ1 inh-2 = confirmation of human RECQ1 helicase inhibitors; recombinant RECQ1 DNA unwinding, red fluorescence; shares compounds with RECQ1 inh-1; Potency, µM (top dose mostly 119 µM), for the others: at the highest dose activity, negative = inhibition, actives largely listed as inhibitors; 15% of 1,100 active; AID 504841; further: nearly all actives have a fitted effect of over 50% in size
* hit, by the source's call; [ ] = another dose, or the depositor's remark. The call rests on the fitted dose curve; in most records, active means well fitted curve in the direction sought with a large enough effect; inconclusive means small, poorly fitted or top-dose-only effect, or another doubt; inactive means no such curve, though single readings can be large; an effect the other way counts as inactive or inconclusive. Unless noted, on the % scale 0 is the no-effect control and ±100 the full control effect; potency means the concentration at half of the fitted maximal effect.

What do the screens show for `CCOC(=O)C1=C(c2ccccc2)N=c2s/c(=C\c3ccc(O)cc3)c(=O)n2C1c1cccs1` (configuration not stated)?
BLM inh: -12.4%; Tb PGK inh: -2.7%; TDP1 inh: 4.0%; APE1 inh: -0.2%; GLS inh: 0.0%; RECQ1 inh-1: inconclusive; RECQ1 inh-2: 15.8µM*

How did O=C(O)CSc1nnc(Cn2nnc3ccccc32)n1CCc1ccccc1 do in these assays?
BLM inh: -2.3%; Tb PGK inh: -9.8%; TDP1 inh: 1.0%; APE1 inh: 9.6%; GLS inh: 33.3%; RECQ1 inh-1: 0.4%; RECQ1 inh conf: 8.4%; RECQ1 ADP FP: 7.8%

What do the screens show for `CCOC(=O)C1CCN(C(=O)Nc2ccc3nc(-c4ccco4)c(-c4ccco4)nc3c2)CC1`?
BLM inh: 4.47µM*; Tb PGK inh: inconclusive; TDP1 inh: 35.5µM*; APE1 inh: 7.94µM*; GLS inh: -9.8%; RECQ1 inh-1: 10µM*; RECQ1 inh-2: inconclusive

Results for COC(=O)C1=C(C)N(C)C(=S)N(C)C1c1cccc(Br)c1 (configuration not stated) ?
BLM inh: -9.3%; Tb PGK inh: -8.5%; TDP1 inh: -5.1%; APE1 inh: -3.3%; GLS inh: -3.7%; RECQ1 inh-1: inconclusive; RECQ1 inh-2: -14.9%

How did O=C(CSc1nnc(-c2ccco2)n1Cc1ccccc1)c1ccc(F)cc1 do in these assays?
BLM inh: -12.7%; Tb PGK inh: -3.8%; TDP1 inh: -13.5%; APE1 inh: 0.8%; GLS inh: 3.9%; RECQ1 inh-1: inconclusive; RECQ1 inh-2: -16.7%

What do the screens show for `NC1=NC(=O)/C(=C/c2cccc(F)c2)S1`?
BLM inh: -3.9%; Tb PGK inh: inactive; APE1 inh: 22.0%; GLS inh: -4.1%

Results for O=C(NN=C1CCCC1)c1cccc(O)c1 ?
BLM inh: -3.5%; Tb PGK inh: 0.2%; TDP1 inh: 1.9%[56.1 µM]; APE1 inh: 22.0%; GLS inh: 24.6%

How did Oc1ccc(N=Nc2cccc(Cl)c2)cc1C=Nc1ccc(N2CCOCC2)cc1 do in these assays?
BLM inh: 0.7%; Tb PGK inh: -0.5%; TDP1 inh: 5.3%; APE1 inh: 2.4%; GLS inh: inconclusive; RECQ1 inh-1: -21.4%

Results for N#Cc1nc(Nc2ccc(F)cc2)nc(NC2CCCC2)n1 ?
TDP1 inh: 0.0%

How did O=C(Nc1ccc(OC(F)(F)F)cc1)c1noc2c1CCCC2 do in these assays?
BLM inh: -4.3%; TDP1 inh: 3.6%; GLS inh: -4.0%

Results for CCN(CCO)c1ncnc2c1sc1nc(C(C)C)c3c(c12)CC(C)(C)OC3 ?
BLM inh: -1.1%; Tb PGK inh: 0.9%; TDP1 inh: -2.0%; APE1 inh: 2.6%; GLS inh: 2.2%; RECQ1 inh-1: -9.7%

How did CC1Cc2ccccc2N1C(=O)CSc1nnc(-c2ccc(S(=O)(=O)N3CCOCC3)cc2)n1C (configuration not stated) do in these assays?
BLM inh: -1.2%; Tb PGK inh: 5.2%; TDP1 inh: -2.3%; APE1 inh: 12.4%; GLS inh: 9.3%; RECQ1 inh-1: -2.6%; RECQ1 inh conf: -0.5%; RECQ1 ADP FP: inconclusive

Results for CCCCN(c1ccccc1)S(=O)(=O)c1ccc2c(c1)CCN2C(=O)CCC(=O)O ?
BLM inh: -4.0%; Tb PGK inh: inactive; TDP1 inh: 1.1%; APE1 inh: -9.4%; GLS inh: 18.0%; RECQ1 inh-1: -10.4%; RECQ1 inh conf: 0.1%; RECQ1 ADP FP: inconclusive

How did O=C1/C(=C/c2cccs2)SC(=S)N1NS(=O)(=O)c1ccccc1 do in these assays?
BLM inh: -7.5%; Tb PGK inh: 6.3%; TDP1 inh: 0.0%; APE1 inh: -4.6%; GLS inh: 17.4%; RECQ1 inh-1: 10.6%

What do the screens show for `O=C1C=C(O)c2c(O)cccc2C1=O`?
BLM inh: -1.5%; APE1 inh: inconclusive; RECQ1 inh-1: inconclusive

How did O=C(CCC1CCN(Cc2ccccc2)CC1)c1ccc2c(c1)NCCCC2 do in these assays?
GLS inh: 18.7%

What do the screens show for `COc1ccc(-c2cc(C(=O)O)no2)cc1`?
BLM inh: 6.6%; Tb PGK inh: 4.8%; TDP1 inh: 9.2%; APE1 inh: 6.5%; GLS inh: -0.7%; RECQ1 inh-1: inconclusive; RECQ1 inh-2: 4.2%

What do the screens show for `O=[N+]([O-])c1cc(Cl)ccc1N1CCCCC1`?
BLM inh: -3.7%; Tb PGK inh: -7.3%; TDP1 inh: 6.9%; APE1 inh: 0.4%; GLS inh: -10.8%; RECQ1 inh-1: -10.0%

How did CCn1c(C)nc2cc(C(=O)N/N=C/c3cccc(OC)c3O)ccc21 do in these assays?
BLM inh: -19.8%; Tb PGK inh: -0.5%; TDP1 inh: 3.6%; APE1 inh: -0.2%; GLS inh: 14.6%; RECQ1 inh-1: 25.5%

How did CCOC(=O)c1cc2c(=O)n3ccccc3nc2n(Cc2ccco2)c1=NC(=O)c1ccc(OC)cc1 do in these assays?
BLM inh: inconclusive; Tb PGK inh: 2.3%; TDP1 inh: -7.7%; APE1 inh: -7.3%; GLS inh: -13.7%; RECQ1 inh-1: inconclusive; RECQ1 inh-2: -26.9%

How did COc1ccc2c(c1)c(=O)oc1cc(OCC(=O)N3CCCC(C)C3)ccc12 (configuration not stated) do in these assays?
BLM inh: -7.3%; Tb PGK inh: -9.5%; APE1 inh: inconclusive; GLS inh: 0.7%; RECQ1 inh-1: inactive

Compound activity (PubChem BioAssay)
